This passage reports growth results from PubChem BioAssay (NCI).

Common to all, as to test: NCI-60 one-dose screen, 48 h (100 = growth as untreated, 0 = no growth, -100 = all killed)
Common to all, as to conditions: 10 µM unless noted

The test system of assay [1] is DU-145 prostate.
In assay [2] the test system is K-562 leukemia.
Assay [3] has as its system MALME-3M melanoma.
Assay [4] concerns MDA-MB-231 breast.
Assay [5] relates to RXF 393 renal.
The test system of assay [6] is SF-268 CNS.
Assay [7] concerns SF-539 CNS.
Assay [8] has as its system UACC-257 melanoma.
The subject of assay [9] is M14 melanoma.
Assay [10] has as its system HCT-15 colon.
Assay [11] relates to HT29 colon.
Assay [12] concerns SNB-75 CNS.
The subject of assay [13] is SNB-19 CNS.
For assay [14], the system named is U251 CNS.
The subject of assay [15] is PC-3 prostate.
The test system of assay [16] is SK-MEL-5 melanoma.
The subject of assay [17] is UACC-62 melanoma.
In assay [18] the test system is LOX IMVI melanoma.
Assay [19] deals with SK-MEL-28 melanoma.

The panel holds about 83,000 compounds, 20% with a hit somewhere; the sample as a whole holds those more often.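 Compound tested at a single concentration for 48 hours in 96-well plates; a percent growth value below 10 was scored as active.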 Unmarked numbers belong to inactive results. Activity calls are given as the source filed them.

On to `NC(=S)N/N=C(/c1cccs1)C1CC1`, for which the growth in assay [1] is 105%; in assay [2], 69.3%; in assay [3], 96%; in assay [4] it was 91.4%; in assay [5], 102%; in assay [6], 99.4%. Further, the growth in assay [7] was 95.7%; in assay [8], 39.4%; in assay [9] it was 71.3%; in assay [10], 71%; in assay [11], 58.4%; in assay [12], 77.2%. Besides, the growth in assay [13] is 100%; in assay [14], 72.9%; in assay [15], 63.5%; in assay [16] it was 106%; in [17] it was 98.8%; in [18], 68.3%. The growth in assay [19] was 101%.

As to `O=NN(CC(=O)NNc1ccccc1)CC(=O)NNc1ccccc1`, the growth was 68.7% in assay [1]; 11.8% in assay [2]; 102% in assay [3]; 58.7% in assay [4]; 84.9% in assay [5]; 59.7% in assay [6]. Also, the growth in [7] was 72%; in assay [8], 95.4%; in assay [9], 33.1%; in assay [10] it was 33.7%; in [11], 69.2%; in assay [12], 90.8%. For the same compound, the growth in assay [13] is 96.2%; in assay [14] it was 78.8%; in assay [15], 58.8%; in [16], 90.5%; in assay [17], 3.99% (active); in assay [18], 7.04% (active). In addition, the growth in [19] is 95.5%.

Turning to `Nc1c(C(=O)Nc2cccc(Cl)c2)sc2ncc(Br)cc12`, the growth in [1] is 59.6%; in assay [2], 82.9%; in [3], 66.9%; in [4] it was 73.5%; in [5], 86.4%; in [6], 64.1%. The growth in assay [7] is 61.5%; in assay [8], 96%; in [9] it was 79.9%; in assay [10], 82.5%; in assay [11] it was 66.4%; in [12], 56%. The growth in assay [13] was 107%; in assay [14], 10.8%; in [15], 80.1%; in assay [16], 95.6%; in [17] it was 99.5%; in assay [18] it was 39.9%. Further, the growth in assay [19] is 89.2%.

As to `COc1cc(NCCCCC(C)N)c2nccc(C)c2c1` (configuration not stated), the growth is 111% in assay [1]; 80.4% in [2]; 98% in assay [3]; 62.9% in assay [4]; 89.8% in assay [5]; 100% in assay [6]. Further, the growth was 83.9% in assay [7]; 107% in [8]; 95.4% in assay [9]; 93.9% in [10]; 76.3% in [11]; 72% in assay [12]. Further, the growth in assay [13] is 94.6%; in assay [14] it was 93%; in assay [15], 66%; in [16], 87.7%; in assay [17], 91.1%; in assay [18] it was 92.7%. The growth in [19] is 99.3%.

Turning to `CCCCCCCCCCCCCCCCOc1ccc(S(=O)(=O)N(C)C)cc1[N+](=O)[O-]`, the growth is 113% in assay [1]; 112% in [2]; 86.8% in assay [3]; 88.9% in [4]; 61.7% in assay [5]; 97.5% in assay [6]. In addition, the growth in assay [7] was 89.6%; in assay [8] it was 108%; in assay [9] it was 106%; in assay [10], 97.2%; in assay [11], 96.4%; in assay [12], 21.2%. Moreover, the growth was 78.9% in [13]; 50.6% in assay [14]; 94.4% in [15]; 101% in [16]; 86.7% in assay [17]; 120% in [18]. In addition, the growth in assay [19] is 107%.

With `Oc1ccc(Cl)cc1-c1cc(-c2ccccc2Cl)[nH]n1`, the growth in assay [1] is 73.3%; in [2], 37.8%; in assay [3] it was 71.1%; in [4], 21.7%; in assay [5], 84.2%; in assay [6], 49.6%. Besides, the growth was 83.4% in [7]; 81.8% in assay [8]; 84.9% in [9]; 29.2% in [10]; 92.2% in [11]; 44.2% in [12]. In addition, the growth in assay [13] is 88%; in assay [14] it was 67%; in assay [15] it was 44.1%; in assay [16], 68.7%; in assay [17] it was 59.5%; in assay [18], 51.7%. The growth in [19] is 89.7%.

Take `C=CCn1c(SCC(=O)Nc2ccc(/C(C)=N\O)cc2)nnc1-c1cc(-c2ccccc2)nc2ccccc12`: the growth is 75% in assay [1]; 27.6% in assay [2]; 96.3% in assay [3]; 58.3% in [4]; 68.8% in [5]; 62.8% in assay [6]. The growth in [7] was 50.6%; in assay [8], 75.6%; in assay [9], 34%; in assay [10], 50.8%; in [11], 49.9%; in assay [12] it was 58.3%. The growth in assay [13] is 68.5%; in assay [14], 59.1%; in assay [15], 43.5%; in [16], 48.4%; in [17], 24.3%; in assay [18], -58.1% (active). In addition, in assay [19], the growth is 86.7%.

For `CC(COC(=O)c1ccccc1)N1CC2CCC(C1)O2` (configuration not stated), the growth was 107% in assay [1]; 97.3% in assay [2]; 104% in [3]; 107% in [4]; 106% in [5]; 106% in assay [6]. For the same compound, the growth in [7] was 100%; in assay [8] it was 92.7%; in assay [9], 99.3%; in assay [10] it was 99.7%; in assay [11], 107%; in [12], 93.7%. The growth in assay [13] is 102%; in assay [14] it was 98.7%; in assay [15] it was 91.6%; in assay [16], 101%; in assay [17], 100%; in assay [18], 98%. In assay [19], the growth is 104%.
